These results are taken from the supplement of paper PMC3724861.

Many of the other results were omitted from the sample, so hits are more common in it than they were. How many sequences the whole screen found active is unknown. A value given as a limit tells only on which side of the number the result lay.

The subject of this assay is T1, Caupolican (Caup) homeodomain DNA-binding domain.
T1 sequence: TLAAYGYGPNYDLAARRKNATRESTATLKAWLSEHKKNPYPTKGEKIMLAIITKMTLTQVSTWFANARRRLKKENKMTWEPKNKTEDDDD
Nature of the assay: PBM E-score (8-mer, recovered from the published 9-mer minima) (E-score (dimensionless, -0.5 to 0.5)); Drosophila protein; higher = stronger relative binding preference, active = 0.31 or more. Summed up:
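Caup's homeodomain DNA-binding domain (residues 214-303) was produced by in vitro transcription and translation and applied at 100 nM to custom-designed protein binding microarrays. Each value is an enrichment score giving relative binding preference for a short DNA word; higher means stronger. Published 9-mer scores were the minimum of their two constituent 8-mer scores, and the 8-mer values were recovered from those minima. A cutoff of 0.31 marks candidate binding sequences.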
Take CACATATG: the “PBM E-score” value is 0.15 (inactive).

On to ATATATAC, for which the “PBM E-score” value is 0.181 (inactive).

CGTAACAA: the “PBM E-score” value is 0.243 (inactive).

As for ATACACAC, the “PBM E-score” value is 0.256 (inactive).

As to ATAACACA, the “PBM E-score” value was 0.305 (inactive).

With ATGTCACC, the “PBM E-score” value was 0.279 (inactive).

With GCTTGTCA, the “PBM E-score” value was 0.352 (active).

On to AATTAACT, for which the “PBM E-score” value was 0.117 (inactive).

On to GGGTCTGA, for which the “PBM E-score” value was -0.193 (inactive).

With GACACGAC, the “PBM E-score” value is 0.347 (active).

As to GATGTAGA, the “PBM E-score” value is 0.208 (inactive).

With GTACACCA, the “PBM E-score” value was 0.238 (inactive).

On to TTGTAAAA, for which the “PBM E-score” value was 0.275 (inactive).

Consider GTGTATGA, for which the “PBM E-score” value is 0.249 (inactive).

In the case of ATAATCAG, the “PBM E-score” value is 0.101 (inactive).

On to AATACAAG, for which the “PBM E-score” value was 0.346 (active).

For the sequence CTTCCGCA, the “PBM E-score” value is -0.0665 (inactive).

As for TAACAAGA, the “PBM E-score” value was 0.298 (inactive).

As for AAGGATGT, the “PBM E-score” value is 0.185 (inactive).

As for ACGTGTAG, the “PBM E-score” value was 0.321 (active).

With AGCTTGTG, the “PBM E-score” value is -0.0301 (inactive).

Regarding CACTCTGA, the “PBM E-score” value is 0.0251 (inactive).

Turning to CGACCGCA, the “PBM E-score” value was -0.144 (inactive).

As for CTGTATTA, the “PBM E-score” value was 0.159 (inactive).

Regarding CCTGGTGA, the “PBM E-score” value was -0.102 (inactive).

Take AGACTGCG: the “PBM E-score” value is -0.129 (inactive).

Take AATACAGA: the “PBM E-score” value was 0.18 (inactive).

AAGAGTGC: the “PBM E-score” value was 0.0487 (inactive).

For ACACGTCT, the “PBM E-score” value was 0.203 (inactive).

For the sequence AGTTACAG, the “PBM E-score” value was 0.189 (inactive).

Take CGGGAGCA: the “PBM E-score” value is -0.149 (inactive).

As to AATGGCTC, the “PBM E-score” value was -0.0437 (inactive).

CATATGTC: the “PBM E-score” value was 0.277 (inactive).

For the sequence CGTGTACA, the “PBM E-score” value is ≥ 0.441 (active).

Turning to AAATGTAC, the “PBM E-score” value was 0.279 (inactive).

For the sequence GATTACAC, the “PBM E-score” value was 0.318 (active).

As for GTTTGTTA, the “PBM E-score” value is 0.225 (inactive).

Turning to TCATGCCA, the “PBM E-score” value was 0.0318 (inactive).

Take AGATACAT: the “PBM E-score” value was 0.368 (active).

On to AGCACATA, for which the “PBM E-score” value was 0.0614 (inactive).

As to CTGTTGTA, the “PBM E-score” value was 0.273 (inactive).

Regarding CGATGTCA, the “PBM E-score” value is 0.311 (active).

As for CCTTCTAC, the “PBM E-score” value was -0.131 (inactive).

On to CTGTTATC, for which the “PBM E-score” value is 0.103 (inactive).

Take GCACATGC: the “PBM E-score” value is -0.0345 (inactive).

On to AAGCCCCA, for which the “PBM E-score” value is -0.232 (inactive).

As for CCGTAAAA, the “PBM E-score” value is -0.0169 (inactive).

For the sequence CGGCCTAC, the “PBM E-score” value was -0.0509 (inactive).

Take ACGCAATC: the “PBM E-score” value is -0.0194 (inactive).

As to AAGTAGCG, the “PBM E-score” value was -0.0607 (inactive).

In the case of ATATGTTC, the “PBM E-score” value is 0.347 (active).

As for ACGTGTCA, the “PBM E-score” value was ≥ 0.374 (active).

Regarding GTCAACAA, the “PBM E-score” value was 0.285 (inactive).

Regarding ATCATGAA, the “PBM E-score” value was 0.0136 (inactive).

CTTGTCCA: the “PBM E-score” value is 0.287 (inactive).

Regarding ATAACAGC, the “PBM E-score” value is 0.148 (inactive).

As to ACGTTTGG, the “PBM E-score” value was 0.0157 (inactive).

CCCTAGCG: the “PBM E-score” value is -0.171 (inactive).

In the case of TTAGACAA, the “PBM E-score” value is 0.206 (inactive).

Take GGTGTTAA: the “PBM E-score” value is 0.18 (inactive).

As for ACATGCGC, the “PBM E-score” value is 0.288 (inactive).

As for GTACCGTA, the “PBM E-score” value is 0.0122 (inactive).

For ACAATCCG, the “PBM E-score” value is 0.117 (inactive).

In the case of CCCGATCC, the “PBM E-score” value is -0.127 (inactive).

In the case of TAATTACA, the “PBM E-score” value is 0.335 (active).

For ACACCACA, the “PBM E-score” value is 0.262 (inactive).

For the sequence TCATGAGA, the “PBM E-score” value is 0.0179 (inactive).

Turning to GTTTAATA, the “PBM E-score” value was 0.23 (inactive).

With CACTGAAG, the “PBM E-score” value is -0.0338 (inactive).

On to GACAAGGA, for which the “PBM E-score” value was 0.314 (active).

Regarding GCTGTACA, the “PBM E-score” value was 0.268 (inactive).

ATGTTGCC: the “PBM E-score” value was 0.121 (inactive).

For the sequence GAGTAACC, the “PBM E-score” value is -0.034 (inactive).

As to ACAGGTAT, the “PBM E-score” value was 0.203 (inactive).

Turning to CAGTGTAC, the “PBM E-score” value was 0.207 (inactive).

On to AGATACAG, for which the “PBM E-score” value is 0.109 (inactive).

On to CGATGTAC, for which the “PBM E-score” value is 0.374 (active).

For ATGACATC, the “PBM E-score” value was 0.333 (active).

Consider ATTGTAAA, for which the “PBM E-score” value is 0.246 (inactive).

Regarding CCCCAGCG, the “PBM E-score” value was -0.312 (inactive).

As to AACATACT, the “PBM E-score” value was 0.31 (active).

As for AGATGTAG, the “PBM E-score” value is 0.244 (inactive).

Take CATTACAC: the “PBM E-score” value was 0.311 (active).

For ATACATTA, the “PBM E-score” value was 0.219 (inactive).

For the sequence GATGCCAA, the “PBM E-score” value was -0.0306 (inactive).

CTGTAATA: the “PBM E-score” value is 0.193 (inactive).

With CGAACATC, the “PBM E-score” value is 0.279 (inactive).

In the case of CCCTGTCA, the “PBM E-score” value is 0.129 (inactive).

As for CCAGCGGG, the “PBM E-score” value is -0.276 (inactive).

Consider ATACACAT, for which the “PBM E-score” value is 0.311 (active).

Regarding TACATAGA, the “PBM E-score” value was 0.278 (inactive).

Consider ATATTACG, for which the “PBM E-score” value was 0.16 (inactive).

GAATGACA: the “PBM E-score” value is 0.259 (inactive).

On to ACATGAAT, for which the “PBM E-score” value is 0.336 (active).

For the sequence GACACGGA, the “PBM E-score” value is 0.286 (inactive).

Take ACCATGAC: the “PBM E-score” value was 0.0507 (inactive).

Turning to AGGAGTAT, the “PBM E-score” value was 0.00187 (inactive).

For AAAATGTT, the “PBM E-score” value was 0.249 (inactive).

For CTCGTGAC, the “PBM E-score” value was -0.0131 (inactive).

For the sequence GTTTAGAA, the “PBM E-score” value was 0.121 (inactive).

Take CCTACACG: the “PBM E-score” value is 0.18 (inactive).

Regarding TTGTCAAA, the “PBM E-score” value was 0.316 (active).

With ATTTGTAG, the “PBM E-score” value is 0.239 (inactive).

With CGATGTAG, the “PBM E-score” value was 0.179 (inactive).

For the sequence ATTTGACA, the “PBM E-score” value is 0.347 (active).

For GATGTGCC, the “PBM E-score” value is -0.0456 (inactive).

Turning to GTTGTTAA, the “PBM E-score” value is 0.349 (active).

Regarding GCATCTAC, the “PBM E-score” value is 0.0527 (inactive).

On to ACGTTACG, for which the “PBM E-score” value is 0.0614 (inactive).

Take CATGTTGC: the “PBM E-score” value is 0.279 (inactive).

For the sequence GGTTGTAA, the “PBM E-score” value is 0.333 (active).

Take TAGTGTGA: the “PBM E-score” value was 0.108 (inactive).

Regarding TAACAACA, the “PBM E-score” value was 0.406 (active).

With CATACTGC, the “PBM E-score” value is -0.0312 (inactive).

Take ATGTCGTA: the “PBM E-score” value is 0.337 (active).

Turning to CTGTGTCA, the “PBM E-score” value is 0.142 (inactive).

As for ACCATGTG, the “PBM E-score” value was 0.145 (inactive).
